A selection: hits, their analogues and other compounds. The true share with any hit is near 0.45%.
FMDV Renilla = shows antiviral activity in FMDV Renilla assay; FMDV replicon cells, Renilla luciferase signal; actives 0.32% (n = 120,000); Potency, µM (highest dose often 57.5 µM), hits mostly inhibitors; AID 1745857; also: nearly all actives have a fitted effect of over 55% in size
FMDV FLuc = FMDV antiviral activity by firefly signal. Potency, µM (doses to about 57.5 µM), hits mostly inhibitors. AID 1745856. actives 0.23% (n = 120,000). FMDV antiviral cell assay, firefly luciferase signal; also: nearly all actives have a fitted effect of over 60% in size
Each line names hits and unclear results; the compound was inactive in the other large screens. Calls follow the shape of the full dose curve.

O=C(CSCc1ccccc1)NCC1CCCO1 (stereo not drawn)	none
CCC(Sc1nnc(-c2ccc(F)cc2)c(-c2ccc(F)cc2)n1)C(=O)NC1CCCC1 (stereo not drawn)	none
O=[N+]([O-])c1ccc(C(=C(c2ccccc2)c2ccccc2)c2ccc([N+](=O)[O-])cc2)cc1	FMDV Renilla 3.16µM, FMDV FLuc 2.51µM
CCOC(=O)N/N=C/c1cc(Cl)ccc1OCCCOc1ccc(Cl)cc1	none
COc1cccc(C(=O)/C(=C/c2ccccn2)c2nc3ccccc3o2)c1	FMDV Renilla inconclusive
Cc1cc(N2CCCC2)nc(Nc2ccc(NC(=O)Nc3ccc(Cl)cc3)cc2)n1	none
N#CCCC(=O)c1cccnc1	none
c1ccc(Nc2nc(NCc3ccco3)c3ccccc3n2)cc1	FMDV Renilla inconclusive
Cc1ccc(Cn2c(CN3CCOCC3)nc3ccccc32)cc1	none
CCC(=O)NC1(C(F)(F)F)N=C(c2ccccc2)N(CCc2ccccc2)C1=O (stereo not drawn)	none
COc1cc(C2CC(=O)Nc3c2sc(C(=O)O)c3-c2ccc(F)cc2)cc(OC)c1OC (stereo not drawn)	none
O=S(=O)(c1ccccc1)c1nc(-c2cccs2)oc1N1CCCCC1	none
CCc1c(C)nc2nncn2c1NCc1ccc(Cl)cc1	FMDV Renilla inconclusive
Cc1ccc(NCc2nc3ccccc3n2CCOc2ccccc2C)cc1	none
CN(C)c1ccc(CNC(=O)Cn2c(=O)oc3cc(S(=O)(=O)N4CCCCCC4)ccc32)cc1	FMDV Renilla 20µM, FMDV FLuc inconclusive
O=Cc1cc(Cl)c(O)c(Br)c1	none
O=C(Nc1ccncc1)c1cccc(OCc2ccc(F)cc2)c1	FMDV Renilla 6.31µM, FMDV FLuc inconclusive
COc1ccc(NS(=O)(=O)c2ccc(-c3cnc(C4CC4)o3)cc2)cc1OC	FMDV FLuc 8.91µM
CCOC(=O)Cc1ccc(NC(=O)n2ncc3cc(Cl)ccc32)cc1	FMDV FLuc 7.94µM
COCCN(Cc1cccs1)S(=O)(=O)c1ccc(Br)cc1	none
O=C(N/N=C/c1cccc(Cl)c1)c1cccs1	none
CCOC(=O)COc1ccc2c(=O)c(Oc3ccc(C(=O)OC)cc3)c(C(F)(F)F)oc2c1	none
CC(=O)c1cn(CCOc2cccc3ccccc23)c2ccccc12	FMDV Renilla 12.6µM, FMDV FLuc inconclusive
N#Cc1c(NC(=O)CSc2nccn2Cc2ccccc2)sc2c1CCC2	none
CCN(CCCNC(=O)c1cc2cc3ccc(OC)cc3nc2s1)c1cccc(C)c1	none
CSc1ncc(Cl)c(C(=O)N(Cc2ccc(C)cc2)C2CCS(=O)(=O)C2)n1 (stereo not drawn)	none
O=C1CC(c2ccc(Cl)cc2)CC2=C1C=Nc1ccccc1N2 (stereo not drawn)	none
CN(Cc1ccc2ccccc2c1)C(=O)CNC(=O)c1ccc(Cl)cc1Cl	none
O=C(C1CCN(S(=O)(=O)c2cccc3nonc23)CC1)N1CCN(c2cccc(Cl)c2)CC1	FMDV Renilla inconclusive
CCN1c2ccccc2-n2cccc2C12CCN(C(=O)Nc1ccccc1Br)CC2	none
COC(=O)C1CN(Cc2ccc(OC)cc2)CCS(=O)(=O)N1Cc1ccc(C(F)(F)F)cc1 (stereo not drawn)	FMDV Renilla inconclusive, FMDV FLuc 31.6µM
Cc1ccnc(NS(=O)(=O)c2ccc(NC(=O)c3nc(SC(C)C)ncc3Cl)cc2)n1	none
CN(Cc1ccccc1)C(=O)COc1ncnc2ccc(Br)cc12	none
COC(=O)CCOc1ccc(OCCC(=O)OC)c(N)c1	none
N#Cc1c(NC(=O)c2ccnn2C(F)F)sc2c1CCCCC2	FMDV Renilla 5µM, FMDV FLuc inconclusive
COc1ccc(C(=O)/C(=C/c2ccccn2)c2nc3ccccc3o2)cc1	FMDV Renilla 28µM
COc1ccc(C(=O)/C=C/c2ccccc2OCC#N)c2ccccc12	FMDV Renilla 25.1µM, FMDV FLuc inconclusive
O=C1c2c(O)ccc(O)c2C(=O)c2c(NCCNCCO)ccc(NCCNCCO)c21	FMDV Renilla inconclusive, FMDV FLuc 28.2µM
O=C(Nc1nc2c(s1)CCCCC2)c1ccc(Cl)cc1	FMDV Renilla 10µM
COc1ccc(OC)c(NC(=O)Cn2ccn(-c3ccc(F)cc3)c(=O)c2=O)c1	none
CC(C)NC(=O)CSCc1coc(-c2ccc(Cl)cc2)n1	FMDV Renilla inconclusive
COc1ccc(C(=O)Nc2cnc3c(cnn3C(C)C)c2)cc1S(=O)(=O)N1CCCC1	FMDV Renilla inconclusive, FMDV FLuc 31.6µM
N#Cc1c(NC(=O)c2nn(-c3ccccc3)c(=O)c3ccccc23)sc2c1CCCC2	none
COc1ccccc1CCNC(=O)Cn1ccc2cc(S(=O)(=O)N3CCCCC3)ccc21	FMDV Renilla 28µM
Cc1ccc(COc2ccc(-c3cc(C(F)(F)F)n4nc(C)cc4n3)cc2)cc1	none
CCCS(=O)(=O)c1ncc(Cl)c(C(=O)N(Cc2ccccc2)Cc2ccco2)n1	FMDV FLuc 22µM
COC(=O)c1ccc(CO/N=C/c2ccc(Cl)cc2Cl)cc1	FMDV FLuc 7.9µM
CC(NCc1cccc(C#N)c1)c1cc2ccccc2o1 (stereo not drawn)	none
Cc1cc(C)cc(Nc2cc(C(=O)NCCCN(C)C3CCCCC3)c3ccccc3n2)c1	none
Cc1ccc(Nc2nc3nonc3nc2Nc2cccc(C(F)(F)F)c2)cc1Cl	FMDV Renilla 2.2µM, FMDV FLuc inconclusive
O=C(NC1CCCC1)C1CC(c2ccccc2F)=NO1 (stereo not drawn)	none
O=C(Nc1ccc(Oc2ccccc2)cc1)c1cccc(CN2CCCC2=O)c1	FMDV Renilla 7.94µM, FMDV FLuc inconclusive
Cc1cccc(N2CCN(c3ncnc4c3nc3n4CCCCC3)CC2C)c1 (stereo not drawn)	FMDV Renilla 2.51µM, FMDV FLuc 2.82µM
CCS(=O)(=O)c1ncc(Cl)c(C(=O)N(Cc2ccccc2)Cc2ccco2)n1	FMDV FLuc 22.4µM
Cc1ccc(CSc2nnc3[nH]c(=O)cc(-c4ccccc4)n23)cc1	none
O=C(Nc1ccc(C23CC4CC(CC(C4)C2)C3)cc1)c1cccc(Cl)c1	FMDV FLuc 0.355µM
Cc1ccc(/C=C(/C#N)C(=O)Nc2cccc3ncccc23)cc1	none
COc1cc(CN(C(=O)c2cccc(C)c2)c2ccccn2)cc(OC)c1OC	none
C=CCNC(=O)NC(=O)COC(=O)c1c(C)c(CC)nc2ccccc12	FMDV Renilla 25µM, FMDV FLuc 18µM
CCOc1ccccc1NC(=O)Cn1ccn(Cc2ccc(C)cc2)c(=O)c1=O	none
COc1ccc(NS(=O)(=O)c2cc3[nH]c(=O)c(=O)[nH]c3cc2C)cc1Cl	none
COC(=O)c1ccc(CO/N=C/c2ccc(OCc3ccc(Cl)cc3)c(OC)c2)cc1	none
CCOc1ccc2nc(N3CCN(C(=O)C(C)C)CC3)sc2c1	none
O=C(Cc1c[nH]c2ccccc12)Nc1cccc2ccccc12	none
CC(C)c1cnc2c(c1SCC(=O)O)c(=O)n(C)c(=O)n2C	none
Cc1ccccc1-c1noc(-c2cccnc2NCc2ccco2)n1	none
COc1cc(OC)cc(-c2cc3nc(C)c(CCC(=O)NCc4ccccc4)c(C)n3n2)c1	FMDV FLuc inconclusive
CCCSc1ncc(Cl)c(C(=O)N(Cc2ccc(Cl)cc2)Cc2ccco2)n1	none
CC(=O)c1ccc(NC(=O)c2cc3c([nH]c2=O)CC(c2ccccc2)CC3=O)cc1 (stereo not drawn)	none
CC(=O)N1c2c(cc(Br)cc2S(=O)(=O)Nc2ccc(OC(F)(F)F)cc2)CC1C (stereo not drawn)	FMDV FLuc inconclusive
Cc1cc(N2CCCCC2)nc(Nc2ccc(NC(=O)Cc3ccccc3)cc2)n1	FMDV Renilla 12.6µM, FMDV FLuc 14.1µM
COc1cc(CNCc2ccco2)ccc1OCc1ccccc1C	none
O=C(Nc1ccccc1-c1nc2ccccc2s1)c1ccc(F)cc1	none
CCC(C)S(=O)(=O)c1oc(-c2cccs2)nc1S(=O)(=O)c1ccccc1 (stereo not drawn)	FMDV FLuc 32µM
COc1cccc(CNC(=O)Cn2ccc3cc(S(=O)(=O)N4CCCC4)ccc32)c1OC	none
Cc1cc(C)cc(NC(=O)Cn2c(=O)oc3cc(S(=O)(=O)N4CCCC4)ccc32)c1	none
O=S1(=O)N(Cc2ccccc2)CCCN1Cc1cccc(Cl)c1	none
CC(C)C(NC(=O)c1ccccc1)C(=O)N[C@@H](C)c1nnc2ccccn12 (stereo partly drawn)	none

Compound activity as filed in PubChem.
